From PubChem BioAssay (NCATS)
Several values for one entry are separate records, joined by “and”; a condition that tells them apart may be missing. Equal entries are not always repeated. Records with an inconclusive call do not appear. A call without a number means that no potency is given here. Activity calls are given as the source filed them. Unless noted, the call rests on the fitted dose curve; in most records, active means well fitted curve in the direction sought with a large enough effect; inconclusive means small, poorly fitted or top-dose-only effect, or another doubt; inactive means no such curve, though single readings can be large; an effect the other way counts as inactive or inconclusive.

Columns and labels:
[1] = target: Mitogen-activated protein kinase 10 (Mus musculus) (UniProt Q61831); experiment: JNK3 AlphaScreen Assay (AID 530; active means well fitted curve in either direction with a large enough effect, not every such curve was filed as active;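 further: kinase came from lysate of stimulated human HepG2 cells; signal reports phosphorylation of biotinylated GST-cJun 1-79 at Ser73 with 10 µM ATP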)
Summary of the method: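 Compound titrations were preincubated 15 minutes at room temperature with substrate, antibody and pre-activated JNK3-containing HepG2 lysate. Reactions were started with 10 uM ATP and stopped with EDTA-containing bead buffer for AlphaScreen detection.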

[2] = Cellular Toxicity (caspase-3) Jurkat (AID 655); conditions: Jurkat caspase-3 activation, luminescence; caspase-3 activation: at 92.2 µM (top of the series), DMSO = 0%, tamoxifen = 100%;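 further: cells exposed to compound for 16 h at 37 °C before reading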
Summary of the method: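 qHTS in human Jurkat T-cell leukemia line: 16 hr compound treatment at 37 °C, caspase-3/7 activity measured by Caspase-Glo luminescence. AC50 derived from Hill equation.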

[3] = Cellular Toxicity (caspase-3) BJ (AID 658);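 further: cells exposed to compound for 16 hours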
Summary of the method: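 Readout: Caspase-Glo 3/7 luminescence increase in BJ cells after 16 hr treatment at 37 °C. Staurosporine and tamoxifen served as positive controls; AC50 values came from Hill modelling of data normalized to DMSO and 10 uM staurosporine.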

[4] = Cellular Toxicity (caspase-3) MRC-5 (AID 659);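 further: cells exposed to compound for 16 h at 37 °C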
Summary of the method: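 Concentration-dependent caspase 3/7 activation is measured in human normal lung fibroblasts (MRC-5) following 16-hour treatment. AC50 values come from standard Hill-equation modeling of luminescence normalized to DMSO and 10 uM staurosporine.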

[5] = target: Cytochrome P450 3A4 (Homo sapiens) (UniProt P08684); experiment: qHTS Assay for Inhibitors and Substrates of Cytochrome P450 3A4 (AID 884); further: nearly all actives have a fitted effect of over 50% in size; further: potency means the concentration at half of the fitted maximal effect
Summary of the method: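 20 nM human CYP3A4 with 25 uM Luciferin-PPXE (at KM) in 200 mM KPO4, preincubated 10 min with compound; NADPH regeneration started a 60 min RT reaction. Luciferin detected by luminescence, normalized to 57 uM ketoconazole as full inhibition.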

[6] = MultiTox-Fluor Cytotoxicity Assay - LYMP1-001 - Live Cells (AID 947)
[7] = MultiTox-Fluor Cytotoxicity Assay - LYMP1-002 - Live Cells (AID 955);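 further: cells exposed to compound for 16 hours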
Summary of the method: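 Human lymphoblastoid LYMP1-002 cells, 2500/well, treated 16 h at 37 C in complete medium. Live-cell protease activity via GF-AFC fluorescence (Ex/Em 405/510) after 60 min reagent incubation; AC50 from Hill fits.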

[8] = Cell Viability - LYMP2-005 (AID 967)
Summary of the method: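 Luciferase-based ATP quantitation served as the viability measure in human lymphoblastoid LYMP2-005 cells exposed to test compounds for 24 h at 37 C in complete culture medium. Potency (AC50) was obtained by fitting concentration-response curves with the Hill equation.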

[9] = Cell Viability - LYMP2-015 (AID 971); further: nearly all actives have a fitted effect of over 55% in size
Summary of the method: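 LYMP2-015 human lymphoblastoid cells (2500/well) in complete medium, compound-treated 24 h at 37 C; viability read as cellular ATP by CellTiter-Glo luminescence after 30 min at room temperature. AC50 from Hill-equation fits of qHTS concentration-response data.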

[10] = target: Thyroid hormone receptor beta (Homo sapiens) (UniProt P10828); experiment: qHTS assay for small molecule agonists of thyroid hormone receptor beta signaling (AID 588545; calls by dose curve)
Summary of the method: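 Agonist activity was read as beta-lactamase CCF4 fluorescence (405 ex, 460/530 em), scaled between DMSO (0%) and 10 nM T3 (100%), then Hill-fitted for EC50 and efficacy. HEK 293 TR-UAS-bla cells in 2% charcoal/dextran FBS medium were exposed 18 h at 37 C.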

[11] = qHTS assay for small molecule antagonists of retinoid X receptor alpha signaling (AID 588546; active means well fitted inhibition curve with a large enough effect in the signal ratio, with a control signal flat, not every such curve was filed as active; the % refers to the signal ratio;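 further: cells stimulated with 9-cis-retinoic acid as agonist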); conditions: HEK293T RXRa-UAS-bla, beta-lactamase ratio, antagonist mode; measured here: W530 green channel, cytotoxicity proxy
Summary of the method: (§1)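 Beta-lactamase reporter inhibition, read as CCF4 fluorescence ratio (ex 405, em 460/530 nm) after 2 h at RT. HEK293T UAS-bla cells, 2500/well, were stimulated with 9-cis-RA at 500 or 100 nM final alongside test compound for 18 h at 37 C.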

[12] = target: Retinoic acid receptor RXR-alpha (Homo sapiens) (UniProt P19793); experiment: as above; conditions: HEK293T RXRa-UAS-bla, beta-lactamase ratio, antagonist mode
Summary of the method: as §1

[13] = target: Voltage-gated inwardly rectifying potassium channel KCNH2 (Homo sapiens) (UniProt Q12809); experiment: qHTS Assay for Small Molecule Inhibitors of the Human hERG Channel Activity (AID 588834);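 further: top concentration of the series differs between compounds; lower thallium flux fluorescence means stronger hERG block; nearly all actives have a fitted effect of over 50% in size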
Summary of the method: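 Blockade is seen as reduced FluxOR thallium-flux fluorescence in U2OS cells expressing hERG from a BacMam construct, in Opti-MEM with 2% FCS. Concentration-response data fitted to the Hill equation for AC50.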

[14] = qHTS assay for small molecule disruptors of the mitochondrial membrane potential - 5 hr assay (AID 651755; calls by dose curve; further: nearly all actives have a fitted effect of over 40% in size; further: potency means the concentration at half of the fitted maximal effect)
Summary of the method: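 HepG2, 2,000 cells/well, overnight attach; cpd or DMSO 5 hr, 37C/5% CO2; Mito-MPS 30 min 37C; fluor 490/535 + 540/590 nm.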

[15] = qHTS assay for environmental chemicals that activate the Aryl hydrocarbon Receptor (AhR) signaling pathway (AID 651777); conditions: 1A2-DRE human hepatoma cells, luciferase, 24 h; activation: stronger effect = higher value; further: nearly all actives have a fitted effect of over 15% in size
Summary of the method: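 Human hepatoma 1A2-DRE cells stably carrying a DRE/CYP1A2 promoter–luciferase reporter, 1,200 cells/well, exposed to compound 24 hr at 37 C. Luciferase read by One-Glo luminescence after 30 min at room temperature; increased signal marks AhR activation.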

[16] = target: Nuclear receptor ROR-gamma (Homo sapiens) (UniProt P51449); experiment: qHTS assay for small molecule antagonists of the retinoid-related orphan receptor gamma (ROR-gamma) signaling pathway (AID 651802);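 further: luciferase reporter luminescence driven by ROR response element; nearly all actives have a fitted effect of over 60% in size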
Summary of the method: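 CHO cells with TET-inducible ROR-gamma and RORE-luciferase reporter, dosed then doxycycline-induced. After 16 h at 37C, One-Glo luminescence read; decreased signal indicates antagonism.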

[17] = target: Nuclear receptor subfamily 1 group I member 2 (Rattus norvegicus) (UniProt Q9R1A7); experiment: qHTS assay for small molecule activators of the rat pregnane X receptor (rPXR) signaling pathway (AID 651751; call rule not given here); conditions: rPXR reporter cells, luciferase (One-Glo), 24 h
[18] = qHTS assay for small molecule activators of the human pregnane X receptor (PXR) signaling pathway (AID 720659; call rule not given here)
[19] = Cell Viability - Mesenchymal (AID 546);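 further: cells exposed to compound for 40 hours before reading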
Summary of the method: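 AC50 values reflect the drop in intracellular ATP in a human kidney mesenchymal line derived from normal glomeruli. Treatment lasts 40 hr at 37 °C in complete medium, and the signal comes from CellTiter-Glo luminescence.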

[20] = Cell Viability - LYMP2-001 (AID 921); further: nearly all actives have a fitted effect of over 70% in size
Summary of the method: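 A lymphoblastoid cell line of human origin was treated with library compounds across a concentration series for 24 hours, and viable cell number was estimated from ATP-driven luciferase light output. Hill modeling gave AC50.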

Chain of Cytochrome P450 3A4 (Homo sapiens) (P08684 whole entry, looked up): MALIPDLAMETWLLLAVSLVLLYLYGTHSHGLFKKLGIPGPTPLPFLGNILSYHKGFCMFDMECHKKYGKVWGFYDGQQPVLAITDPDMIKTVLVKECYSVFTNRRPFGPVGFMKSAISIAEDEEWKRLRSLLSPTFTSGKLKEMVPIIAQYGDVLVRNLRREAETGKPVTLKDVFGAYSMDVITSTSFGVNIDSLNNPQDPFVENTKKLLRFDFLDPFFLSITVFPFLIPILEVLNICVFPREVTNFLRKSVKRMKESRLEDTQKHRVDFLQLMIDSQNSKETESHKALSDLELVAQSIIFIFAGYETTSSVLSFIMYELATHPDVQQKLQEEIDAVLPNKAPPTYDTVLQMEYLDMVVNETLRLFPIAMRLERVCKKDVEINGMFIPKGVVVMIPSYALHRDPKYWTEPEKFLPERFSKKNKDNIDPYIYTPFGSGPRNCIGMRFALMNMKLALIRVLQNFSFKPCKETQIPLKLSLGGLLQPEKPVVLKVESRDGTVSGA
Chain of Thyroid hormone receptor beta (Homo sapiens) (P10828 whole entry, looked up): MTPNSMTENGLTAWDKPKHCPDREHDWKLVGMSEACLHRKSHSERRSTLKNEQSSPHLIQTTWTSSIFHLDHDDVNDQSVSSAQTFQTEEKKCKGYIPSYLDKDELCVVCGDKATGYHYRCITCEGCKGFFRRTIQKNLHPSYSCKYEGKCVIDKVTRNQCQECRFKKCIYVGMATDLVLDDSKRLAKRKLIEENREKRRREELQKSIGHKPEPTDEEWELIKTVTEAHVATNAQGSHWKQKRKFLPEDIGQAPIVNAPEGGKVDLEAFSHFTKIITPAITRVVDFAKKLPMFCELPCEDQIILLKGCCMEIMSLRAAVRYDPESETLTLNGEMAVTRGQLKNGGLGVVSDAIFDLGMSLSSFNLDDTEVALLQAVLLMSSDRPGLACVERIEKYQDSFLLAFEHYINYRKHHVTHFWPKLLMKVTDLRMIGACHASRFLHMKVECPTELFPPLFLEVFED
Chain of Nuclear receptor ROR-gamma (Homo sapiens) (P51449 whole entry, looked up): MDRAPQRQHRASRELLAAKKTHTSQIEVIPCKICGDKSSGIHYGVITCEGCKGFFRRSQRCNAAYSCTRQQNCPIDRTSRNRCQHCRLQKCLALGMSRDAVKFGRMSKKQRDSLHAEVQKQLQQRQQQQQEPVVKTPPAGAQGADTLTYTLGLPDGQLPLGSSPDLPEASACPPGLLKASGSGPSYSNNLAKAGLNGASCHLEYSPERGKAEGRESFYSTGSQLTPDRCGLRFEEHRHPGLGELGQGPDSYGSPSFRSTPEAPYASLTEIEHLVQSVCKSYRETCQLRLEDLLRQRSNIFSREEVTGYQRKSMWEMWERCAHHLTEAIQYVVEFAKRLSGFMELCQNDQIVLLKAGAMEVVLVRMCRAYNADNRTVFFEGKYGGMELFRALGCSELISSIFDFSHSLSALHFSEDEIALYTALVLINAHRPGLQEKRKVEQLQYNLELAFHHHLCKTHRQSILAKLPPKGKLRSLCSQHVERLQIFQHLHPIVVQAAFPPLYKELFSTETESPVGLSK
Chain of Retinoic acid receptor RXR-alpha (Homo sapiens) (P19793 whole entry, looked up): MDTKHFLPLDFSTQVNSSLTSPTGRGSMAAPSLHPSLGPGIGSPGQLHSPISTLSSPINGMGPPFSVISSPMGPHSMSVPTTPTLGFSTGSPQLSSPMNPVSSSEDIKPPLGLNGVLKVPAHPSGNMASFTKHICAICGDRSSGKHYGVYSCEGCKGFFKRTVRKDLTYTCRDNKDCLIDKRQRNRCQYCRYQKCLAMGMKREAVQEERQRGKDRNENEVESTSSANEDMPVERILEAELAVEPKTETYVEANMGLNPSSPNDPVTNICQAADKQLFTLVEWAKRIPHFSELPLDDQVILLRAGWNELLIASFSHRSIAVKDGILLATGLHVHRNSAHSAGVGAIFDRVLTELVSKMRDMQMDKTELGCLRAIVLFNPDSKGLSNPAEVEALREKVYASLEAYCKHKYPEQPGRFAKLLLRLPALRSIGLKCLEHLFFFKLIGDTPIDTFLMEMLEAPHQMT
Chain of Voltage-gated inwardly rectifying potassium channel KCNH2 (Homo sapiens) (Q12809 whole entry, looked up): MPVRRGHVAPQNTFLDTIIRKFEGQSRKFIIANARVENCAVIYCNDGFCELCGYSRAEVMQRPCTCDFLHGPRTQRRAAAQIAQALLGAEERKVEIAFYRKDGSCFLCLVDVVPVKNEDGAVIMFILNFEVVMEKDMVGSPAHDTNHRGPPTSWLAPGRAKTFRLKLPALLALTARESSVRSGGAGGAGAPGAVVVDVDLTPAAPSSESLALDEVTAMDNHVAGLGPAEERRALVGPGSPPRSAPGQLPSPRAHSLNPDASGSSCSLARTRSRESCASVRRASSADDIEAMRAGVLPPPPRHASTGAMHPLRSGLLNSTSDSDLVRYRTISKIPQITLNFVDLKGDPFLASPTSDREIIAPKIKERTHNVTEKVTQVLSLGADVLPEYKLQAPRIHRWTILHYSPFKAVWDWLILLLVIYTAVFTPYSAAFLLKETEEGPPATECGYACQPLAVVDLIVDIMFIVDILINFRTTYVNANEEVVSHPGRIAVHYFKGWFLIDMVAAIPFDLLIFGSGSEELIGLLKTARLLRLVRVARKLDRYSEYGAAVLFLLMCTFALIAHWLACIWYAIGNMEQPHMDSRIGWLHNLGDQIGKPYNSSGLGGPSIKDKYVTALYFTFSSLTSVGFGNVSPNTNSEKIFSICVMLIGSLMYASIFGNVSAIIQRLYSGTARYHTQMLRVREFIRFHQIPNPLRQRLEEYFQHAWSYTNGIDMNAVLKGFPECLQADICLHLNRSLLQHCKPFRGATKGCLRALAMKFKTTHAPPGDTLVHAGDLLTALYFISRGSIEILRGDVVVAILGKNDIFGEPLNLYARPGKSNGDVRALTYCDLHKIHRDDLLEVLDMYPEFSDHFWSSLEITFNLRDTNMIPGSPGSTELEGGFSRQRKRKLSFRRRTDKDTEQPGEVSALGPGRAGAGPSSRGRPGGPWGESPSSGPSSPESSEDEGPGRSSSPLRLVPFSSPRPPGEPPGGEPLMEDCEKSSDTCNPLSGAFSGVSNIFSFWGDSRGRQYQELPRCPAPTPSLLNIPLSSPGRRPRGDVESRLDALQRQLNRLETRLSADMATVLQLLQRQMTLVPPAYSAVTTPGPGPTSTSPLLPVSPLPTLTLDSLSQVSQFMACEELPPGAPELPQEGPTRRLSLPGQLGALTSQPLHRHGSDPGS
Chain of Nuclear receptor subfamily 1 group I member 2 (Rattus norvegicus) (Q9R1A7 whole entry, looked up): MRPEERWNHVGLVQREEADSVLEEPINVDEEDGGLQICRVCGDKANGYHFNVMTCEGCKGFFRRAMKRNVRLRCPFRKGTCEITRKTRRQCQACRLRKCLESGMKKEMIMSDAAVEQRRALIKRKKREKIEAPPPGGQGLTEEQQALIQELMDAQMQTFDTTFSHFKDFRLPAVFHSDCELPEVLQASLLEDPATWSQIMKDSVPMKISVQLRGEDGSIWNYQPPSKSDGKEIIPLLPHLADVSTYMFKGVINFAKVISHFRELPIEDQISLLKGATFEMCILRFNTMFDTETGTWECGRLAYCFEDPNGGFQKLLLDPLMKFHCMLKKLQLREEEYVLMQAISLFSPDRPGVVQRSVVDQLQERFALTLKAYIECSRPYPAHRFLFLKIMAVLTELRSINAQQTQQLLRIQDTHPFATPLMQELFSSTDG

SMILES | Potency [1] | caspase-3 activation [2] | outcome [3] | outcome [4] | Potency [5] | outcome [6] | outcome [7] | Potency [8] | Potency [9] | Potency [10] | max response [11] | max response [12] | Potency [13] | Potency [14] | activation [15] | Potency [16] | max response [17] | outcome [18] | Potency [19] | Potency [20]
C=CC(=O)OCCN(C)C | inactive | 1.53% (inactive) | inactive | inactive | inactive | inactive | inactive | inactive | inactive | inactive | -6.38% | 5.11% (inactive) | inactive | inactive | 0.563% (inactive) | inactive | 2.48% (inactive) | inactive | – | –
CCBr | inactive | -0.439% (inactive) | inactive | inactive | inactive | – | inactive | inactive | inactive | inactive | -5.59% | 2.77% (inactive) | inactive | inactive | – | inactive | 4.52% (inactive) | inactive | inactive | inactive
O=[N+]([O-])c1cc(Cl)c(Cl)cc1Cl | inactive | – | inactive | inactive | inactive | inactive | inactive | inactive | inactive | inactive | 2.5% | 7.08% (inactive) | inactive | inactive | -0.111% (inactive) | inactive | -0.165% (inactive) | inactive | inactive | inactive
c1ccc(OCC2CO2)cc1 (configuration not stated) | inactive | 1.63% (inactive) | inactive | inactive | inactive | – | – | inactive | inactive | – | 6.84% | -20.9% (inactive) | inactive | inactive | 0.197% (inactive) | inactive | -1.75% (inactive) | inactive | inactive | inactive
COC(=O)Nc1cccc(OC(=O)Nc2cccc(C)c2)c1 | inactive | 1.17% (inactive) | inactive | inactive | 25.1 µM (active) | inactive | inactive | inactive | inactive | inactive | -2.23% | 4.03% (inactive) | inactive | 42.2 µM (active) | – | inactive | – | – | inactive | inactive
CCCCC#N | inactive | – | inactive | inactive | inactive | inactive | inactive | inactive | inactive | – | -4.26% | 11.5% (inactive) | inactive | inactive | 1.07% (inactive) | inactive | -0.572% (inactive) | inactive | inactive | inactive
CC(C)(C)c1ccccc1O | inactive | -1.03% (inactive) | inactive | inactive | inactive | inactive | inactive | inactive | inactive | inactive | -15.4% and -14.5% | 2.54% (inactive) and -7.07% (inactive) | inactive | – | 1.34% (inactive) and -1.14% (inactive) | inactive | -1.16% (inactive) and -0.87% (inactive) | inactive | inactive | inactive
ClCCBr | inactive | 0.239% (inactive) | inactive | inactive | inactive | inactive | inactive | inactive | inactive | inactive | -4.86% | -1.05% (inactive) | inactive | inactive | 3.31% (inactive) | inactive | -0.231% (inactive) | inactive | – | inactive
ClP(Cl)(Cl)(Cl)Cl | inactive | 0.993% (inactive) | inactive | inactive | inactive | inactive | inactive | inactive | inactive | inactive | 4.58% | -15.7% (inactive) | inactive | inactive | -0.379% (inactive) | inactive | 0.805% (inactive) | inactive | – | –
C=CCc1cc(OC)c2c(c1)OCO2 | inactive | -0.188% (inactive) | inactive | inactive | 10 µM (active) | inactive | inactive | inactive | inactive | inactive | -4.92% | 9.86% (inactive) | inactive | inactive | 0.0584% (inactive) | inactive | -3.31% (inactive) | inactive | inactive | inactive
CN=C=O | inactive | -0.0583% (inactive) | inactive | inactive | inactive | inactive | inactive | – | inactive | inactive | -1.71% | 0.777% (inactive) | inactive | inactive | -0.54% (inactive) | inactive | 8.83% (inactive) | inactive | inactive | inactive
CCOC(=O)CBr | inactive | 1.06% (inactive) | – | inactive | inactive | inactive | – | inactive | inactive | inactive | -3.97% | -3.36% (inactive) | inactive | inactive | -0.43% (inactive) | inactive | 2.21% (inactive) | inactive | inactive | inactive
Cc1ccccc1[N+](=O)[O-] | inactive | 0.646% (inactive) | inactive | inactive | inactive | inactive | inactive | inactive | inactive | inactive | -5.55% | 10.9% (inactive) | inactive | – | -1.35% (inactive) | inactive | -2.44% (inactive) | inactive | – | –
